Where a name gives a salt, the structure may show the parent alone.
Columns and labels:
Experiment in all cases: bioluminescence (viable cell) signal fold change after vs before treatment, normalised to DMSO (ratio); higher = more tumour cell growth / less inhibition
Conditions in all cases: 10 µM; treatment time 6 days
[1] = system: LEGO organoid PT (PTEN-/-; TP53-/-)
Experimental: (§1)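 Luc2-labelled iPSC-derived glioblastoma-like organoids (LEGOs, genotypes PT = PTEN-/-;TP53-/-, PTCC = plus CDKN2A/B-/-, PTN = plus NF1-/-) were treated with 10 uM drug for 6 days (applied every other day) at 37 C. Bioluminescence imaging was done before treatment and 2 days after the last dose. BLI signals were normalised to the DMSO control on the same day and then to the pre-treatment signal (N=3).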

[2] = system: LEGO organoid PTCC (PTEN-/-; TP53-/-; CDKN2A-/-; CDKN2B-/-)
Experimental: as §1

[3] = system: LEGO organoid PTN (PTEN-/-; TP53-/-; NF1-/-)
Experimental: as §1

SMILES | bioluminescence [1] | bioluminescence [2] | bioluminescence [3]
CC(C)NCC(O)COc1cccc2ccccc12.Cl (stereo not given) [Propranolol hydrochloride] | 1.03 | 0.672 | 1.25
NC(=O)OCC(COC(N)=O)c1ccccc1 [Felbamate] | 0.699 | 3.87 | 0.547
CCC1(C)CC(=O)NC1=O (stereo not given) [Ethosuximide] | 0.871 | 0.668 | 0.778
CN(C)CC(c1ccc(O)cc1)C1(O)CCCCC1 (stereo not given) [Desvenlafaxine] | 1.01 | 1.07 | 0.36
COC(=O)/C=C/C(=O)OC [Dimethyl fumarate] | 0.759 | 0.94 | 1.44
CCCc1nc(C)c2c(=O)[nH]c(-c3cc(S(=O)(=O)N4CCN(CC)CC4)ccc3OCC)nn12 [Vardenafil] | 1.36 | 1.16 | 1.29
O=c1cc(O)c(Cl)c[nH]1 [Gimeracil] | 0.79 | 0.774 | 1.25
O=C(CCCN1CC=C(n2c(=O)[nH]c3ccccc32)CC1)c1ccc(F)cc1 [Droperidol] | 1.37 | 0.69 | 0.372
C#CCN[C@@H]1CCc2ccccc21.CS(=O)(=O)O [Rasagiline Mesylate] | 0.604 | 2.02 | 1.25
COCCCC/C(=N\OCCN)c1ccc(C(F)(F)F)cc1.O=C(O)/C=C\C(=O)O [Fluvoxamine maleate] | 1.22 | 0.792 | 1.47
Cc1ccc(Nc2nccc(N(C)c3ccc4c(C)n(C)nc4c3)n2)cc1S(N)(=O)=O [Pazopanib] | 0.948 | 0.395 | 0.583
CN(C)CCc1c[nH]c2ccc(Cn3cncn3)cc12.O=C(O)c1ccccc1 [Rizatriptan benzoate] | 0.898 | 1.84 | 0.666
C[C@H](C(=O)O)c1cccc(C(=O)c2ccccc2)c1 [(S)-(+)-Ketoprofen] | 0.793 | 1.1 | 0.728
COc1cc2ncnc(Nc3ccc(F)c(Cl)c3)c2cc1OCCCN1CCOCC1 [Gefitinib] | 1.78 | 1.22 | 2.43
S=c1nc[nH]c2nc[nH]c12 [Mercaptopurine] | 4.23 | 1.6 | 0.946
Cl.OC[C@H]1NC[C@H](O)[C@@H](O)[C@H]1O [Migalastat hydrochloride] | 0.868 | 0.51 | 0.719
CN[C@H]1CC[C@@H](c2ccc(Cl)c(Cl)c2)c2ccccc21.Cl [Sertraline hydrochloride] | 0.66 | 0.888 | 1.32
Cl.O.O=C1Cc2cc(CCN3CCN(c4nsc5ccccc45)CC3)c(Cl)cc2N1 [Ziprasidone hydrochloride monohydrate] | 0.909 | 1.05 | 0.716
C[C@]12CCC3=C4CCC(=O)C=C4CC[C@H]3[C@@H]1CC[C@@]2(O)CC#N [Dienogest] | 0.653 | 3.61 | 0.658
CC(C(=O)O)c1ccc(-c2ccccc2)c(F)c1 (stereo not given) [Flurbiprofen] | 1.09 | 0.856 | 1.47
NCCS(=O)(=O)O [Taurine] | 1.84 | 0.71 | 0.673
O=C1Nc2ccc(Cl)cc2[C@@](C#CC2CC2)(C(F)(F)F)O1 [Efavirenz] | 0.965 | 1.96 | 0.908
Cc1nc2n(c(=O)c1CCN1CCC(c3noc4cc(F)ccc34)CC1)CCCC2 [Risperidal] | 1.57 | 1.93 | 1.31
C[C@@H](c1ncncc1F)[C@](O)(Cn1cncn1)c1ccc(F)cc1F [Voriconazole] | 0.515 | 0.587 | 1.46
COc1ccc([C@@H]2CC(=O)c3c(O)cc(O[C@@H]4O[C@H](CO[C@@H]5O[C@@H](C)[C@H](O)[C@@H](O)[C@H]5O)[C@@H](O)[C@H](O)[C@H]4O)cc3O2)cc1O [Hesperidin] | 1.16 | 0.805 | 1.75
CCCC(CCC)C(=O)[O-].[Na+] [Valproic acid sodium salt] | 1.11 | 1.23 | 2.43
Cl.CN(C)CC\C=C1\c2ccccc2CCc2ccccc12 [Amitriptyline hydrochloride] | 1.32 | 0.794 | 1.12
CNC(=O)c1cc(Oc2ccc(NC(=O)Nc3ccc(Cl)c(C(F)(F)F)c3)cc2)ccn1 [Sorafenib] | 0.335 | 0.105 | 0.285
Nc1[nH]c(=O)ncc1F [Fluorocytosine] | 2.51 | 1.01 | 1.26
C[C@@H]1C[C@H]2[C@@H]3CCC4=CC(=O)C=C[C@]4(C)[C@@]3(F)[C@@H](O)C[C@]2(C)[C@@]1(O)C(=O)CO [Dexamethasone] | 0.763 | 1.28 | 1.71

— the supplement of paper PMC10811239
